Legend:
Assay in all cases: PBM binding z-score (relative to random genomic background probes); higher = stronger binding; sequences stand for … in GC…GCGATTGACAGCGTAGAATGAAGG
[1] = tested on: FXR:RXRa (NR concentration 270 nM, RXRa partner concentration 90 nM)
Procedure, shortened: (§1)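 Ligand-free nuclear receptor dimers were bound for 1 h to custom Agilent 4×180K protein-binding microarrays. Detection used antibodies against each partner (one per run). Binding z-scores rest on regression-normalized fluorescence, with random background probes as the reference.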

[2] = tested on: LXRa:RXRa (NR concentration 270 nM, RXRa partner concentration 90 nM)
Procedure, shortened: as §1

[3] = tested on: LXRa homodimer (NR concentration 270 nM)
Procedure, shortened: as §1

[4] = tested on: LXRb:RXRa (NR concentration 270 nM, RXRa partner concentration 90 nM)
Procedure, shortened: as §1

[5] = tested on: LXRb homodimer (NR concentration 270 nM)
Procedure, shortened: as §1

[6] = tested on: PPARa:RXRa (NR concentration 270 nM, RXRa partner concentration 90 nM)
Procedure, shortened: as §1

[7] = tested on: PPARg:RXRa (NR concentration 180 nM, RXRa partner concentration 90 nM)
Procedure, shortened: as §1

[8] = tested on: PPARg:RXRa 270nM:90nM, anti-RXR (NR concentration 270 nM, RXRa partner concentration 90 nM)
Procedure, shortened: as §1

[9] = tested on: PPARg:RXRa 30nM:10nM, anti-RXR (NR concentration 30 nM, RXRa partner concentration 10 nM)
Procedure, shortened: as §1

[10] = tested on: PPARg:RXRa 90nM:30nM, anti-RXR (NR concentration 90 nM, RXRa partner concentration 30 nM)
Procedure, shortened: as §1

[11] = tested on: PPARg:RXRa DBDmut IVT, anti-RXR (DBD mutation: RXRa K156A/R161A, NR concentration 270 nM, RXRa partner concentration 90 nM)
Procedure, shortened: as §1

[12] = tested on: PPARg:RXRa IVT, anti-PPARg (NR concentration 270 nM, RXRa partner concentration 90 nM)
Procedure, shortened: as §1

[13] = tested on: PPARg DBDmut:RXRa IVT, anti-PPARg (DBD mutation: PPARg1 K132A/R137A, NR concentration 270 nM, RXRa partner concentration 90 nM)
Procedure, shortened: as §1

[14] = tested on: PPARg DBDmut IVT, anti-PPARg (DBD mutation: PPARg1 K132A/R137A, NR concentration 270 nM)
Procedure, shortened: as §1

[15] = tested on: PPARg homodimer (NR concentration 180 nM)
Procedure, shortened: as §1

[16] = tested on: PXR:RXRa (NR concentration 270 nM, RXRa partner concentration 90 nM)
Procedure, shortened: as §1

[17] = tested on: PXR homodimer (NR concentration 270 nM)
Procedure, shortened: as §1

[18] = tested on: RARa:RXR (NR concentration 270 nM, RXRa partner concentration 90 nM)
Procedure, shortened: as §1

[19] = tested on: RARa homodimer (NR concentration 270 nM)
Procedure, shortened: as §1

[20] = tested on: RARb:RXRa (NR concentration 270 nM, RXRa partner concentration 90 nM)
Procedure, shortened: as §1

| Sequence | PBM binding z-score [1] | PBM binding z-score [2] | PBM binding z-score [3] | PBM binding z-score [4] | PBM binding z-score [5] | PBM binding z-score [6] | PBM binding z-score [7] | PBM binding z-score [8] | PBM binding z-score [9] | PBM binding z-score [10] | PBM binding z-score [11] | PBM binding z-score [12] | PBM binding z-score [13] | PBM binding z-score [14] | PBM binding z-score [15] | PBM binding z-score [16] | PBM binding z-score [17] | PBM binding z-score [18] | PBM binding z-score [19] | PBM binding z-score [20] |
| --- | --- | --- | --- | --- | --- | --- | --- | --- | --- | --- | --- | --- | --- | --- | --- | --- | --- | --- | --- | --- |
| TTACCAAGGTGGGCTGAGGTCGTTGATCCAACTC | 1.56 | 0.463 | -0.083 | 0.938 | -0.656 | 0.97 | -0.473 | 0.212 | -0.219 | -0.0469 | -0.241 | 0.386 | -0.362 | -0.213 | -0.101 | 2.86 | 0.257 | 1.14 | 0.0238 | 0.446 |
| GCTGCTAGGTCAACTGCTGGTCAGCTAAAGCTCG | 4.1 | 3.03 | 0.0225 | 1.95 | -0.0517 | 3.53 | 2.54 | 2.94 | 0.291 | 1.66 | 5.01 | 4.38 | -0.67 | -1.29 | 0.927 | 1.25 | -0.956 | 2.52 | -0.88 | 4.34 |
| CCTCACGGGTCAAGGTTATAGCACGGGTGGTACG | 5.02 | 3.42 | 0.0967 | 2.74 | -0.33 | 4.38 | 3.05 | 3.67 | 0.731 | 2.35 | 0.0332 | 1.85 | 0.133 | 0.0961 | 2.07 | 3.03 | 0.458 | 3.73 | 0.228 | 4.17 |
| TCTATTAGTTGATTAGGGGAACCGAAACAGCGGA | 0.954 | 0.771 | 0.585 | 0.845 | 1.38 | 0.915 | 0.0434 | 2.05 | 4.11 | 2.94 | 2.55 | 0.819 | 0.627 | 1.48 | 1.45 | 0.576 | 0.595 | 0.544 | 2.06 | 0.416 |
| CGTCCAAGGCCAGAGAGGTCAGTGAATGCCGAGT | 1.34 | 1.44 | 0.491 | 1.74 | -0.859 | 2.28 | 0.0517 | 0.653 | -0.871 | -0.148 | 0.239 | 0.381 | -0.198 | -1.31 | 0.821 | 3.1 | 3.64 | 2.39 | -0.0907 | 3.41 |
| AGAATGAGGTTATGAAGATCAGGGAATTGCGGTC | 1.75 | 1.53 | 0.162 | 1.04 | -0.127 | 2.86 | 1.68 | 2.1 | 1.05 | 1.61 | 3.44 | 2.45 | 0.386 | -0.347 | 0.625 | 1.18 | 0.111 | 1.87 | 0.262 | 1.7 |
| ACTATTAGTTGAGACTAGGGCAACCGATAGGTTG | -0.2 | -0.21 | -0.416 | -0.304 | 0.0178 | 0.296 | 0.679 | 0.33 | 0.227 | -0.101 | 1.02 | 2.46 | 0.767 | 0.914 | -0.0941 | -0.323 | -0.0618 | -0.0584 | 0.518 | 0.583 |

— the supplement of paper PMC6555819
